Inconclusive results are not listed. The source made the active and inactive calls. Calls follow the shape of the dose curve; as a rule, active = well fitted curve in the direction sought with a large enough effect; inconclusive = small, poorly fitted or top-dose-only effect, or another doubt; inactive = no such curve, though single readings can be large; an effect the other way counts as inactive or inconclusive.
Key:
[1] = Validation screen for small molecules that induce DNA re-replication in MCF 10A normal breast cells (AID 463097); also: nearly all actives have a fitted effect of over 60% in size
How it was run: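 Read-out is Hoechst total nuclear intensity by fluorescence scanning imager, flagging increased high-DNA-content nuclei. Compounds were incubated with MCF 10A cells for 48 hr (37 C, 5% CO2) before 40 min staining.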

[2] = High Content Imaging Cell-Based qHTS for Inhibitors of the mTORC1 Signaling Pathway in MEF (Tsc2-/-, p53-/-) Cells (AID 2666);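 also: percent of cells scored positive for phospho-rpS6 Ser235/236 immunostaining by imaging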
How it was run: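 Inhibition of rpS6 phosphorylation is measured by immunofluorescence imaging in empty-vector Tsc2-/-, p53-/- mouse embryonic fibroblasts after 24 hrs compound exposure at 37 degree Celsius. Results are reported as % positive cells per well.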

[3] = High Content Imaging Cell-Based qHTS for Inhibitors of the mTORC1 Signaling Pathway in MEF Cells (AID 2667); also: potency is read from the fitted curve at half-maximal effect
How it was run: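 Fixed-cell imaging of phospho-S6 (Ser235/236, Alexa-488) after 24 hrs of compound treatment at 37 degree Celsius. Signal was normalized to Hoechst, and thresholds from the highest and lowest wells split cells into % active versus % non-active.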

[4] = Cytometric Cell-Based qHTS for Inhibitors of the mTORC1 Signaling Pathway in MEF (Tsc2-/-, p53-/-) Cells (AID 2660);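 also: percent of cells above a phospho-rpS6 to PI ratio cutoff in each well; series mostly up to about 38 µM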
How it was run: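 Tsc2-/-, p53-/- MEFs (empty vector) exposed to compound 24 h at 37 C, fixed, stained with Alexa-488 anti-phospho-rpS6 Ser235/236 and propidium iodide. Acumen laser scanning; phospho-S6/PI ratio thresholded against 7.5 nM rapamycin, reported as % positive cells.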

[5] = Cytometry Cell-Based qHTS for Inhibitors of the mTORC1 Signaling Pathway in MEF cells (AID 2668); also: potency is read from the fitted curve at half-maximal effect
How it was run: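 Phospho-rpS6 (Ser235/236) immunofluorescence over PI signal, scored as % positive cells using thresholds from 7.5 nM rapamycin and DMSO wells, after 24 h compound exposure of WT-Tsc2-rescued Tsc2-/-, p53-/- MEFs. PI cell count recorded for viability.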

Measured: Potency

O=c1[nH]c2ccccc2n1CCCN1CCN(C(c2ccccc2)c2ccccc2)CC1
inactive: [1]

NS(=O)(=O)C#Cc1ccccc1
inactive: [2] | [3]

O=C(O)/C=C/C(O)c1ccc(Cl)cc1 (stereo not drawn)
inactive: all assays above

NCCCCC(=O)O
inactive: all assays above

CC(C)NC[C@@H](O)c1ccc(O)c(O)c1
inactive: [2] | [3] | [5]

O=C1NC(=O)/C(=C/c2ccc3nccnc3c2)S1
active: [5] 16.5 µM
inactive: [2]

O=C1NC(=O)/C(=C/c2ccc(-c3ccc(F)cc3O)o2)S1
not listed: [1]
inactive: all other assays above

CCc1c(C(=O)NCCc2ccc(N3CCCCC3)cc2)[nH]c2ccc(Cl)cc12
not listed: [1]
inactive: all other assays above

OC[C@H]1O[C@@H](n2cnc3c(NC4CCCC4)ncnc32)[C@H](O)[C@@H]1O
not listed: [1]
inactive: all other assays above

C=CC(C)=C[C@@]1(C)SC(=O)C(C)=C1O
not listed: [1]
inactive: all other assays above

Clc1ccc(N2CCN(Cc3cc4ccccn4n3)CC2)cc1
not listed: [1]
inactive: all other assays above

Oc1ccccc1O
inactive: [2]

CCCCCC(O)c1cccc(OCc2ccc3ccccc3n2)c1 (stereo not drawn)
inactive: [2] | [3] | [5]

CCCC1(C)C(C#N)(C#N)C1(C#N)C#N
inactive: [2]
active: [3] 2.33 µM

O=C(c1ccc(OCCCc2cnc[nH]2)cc1)C1CC1
not listed: [1]
inactive: all other assays above

Cn1ncc(S(=O)(=O)Cc2ccccc2)c(Br)c1=O
inactive: [2]

O=C(c1cc(O)c(O)c([N+](=O)[O-])c1)c1ccccc1F
not listed: [1]
inactive: all other assays above

O=[N+]([O-])c1ccc2c(c1)S(=O)(=O)C=C2
inactive: [2]
active: [3] 1.85 µM

OC[C@H]1O[C@@H](n2cnc3c(Nc4ccccc4)ncnc32)[C@H](O)[C@@H]1O
not listed: [1]
inactive: all other assays above

O=c1[nH]c2cc(C(F)(F)F)ccc2n1-c1cc(C(F)(F)F)ccc1O
inactive: all assays above

C[N+]1(C)C2CC(OC(=O)[C@H](CO)c3ccccc3)CC1C1OC12 (stereo partly drawn)
not listed: [1]
inactive: all other assays above

NC(CCCP(=O)(O)O)C(=O)O (stereo not drawn)
inactive: all assays above

O=[N+]([O-])c1ccc(CSc2ncnc3c2ncn3[C@@H]2O[C@H](CO)[C@@H](O)[C@H]2O)cc1
not listed: [1]
inactive: all other assays above

N=c1ccn2c(n1)O[C@H]1[C@H](O)[C@@H](CO)O[C@H]12
inactive: [2] | [3]

C=C/C(C)=C/[C@@]1(C)SC(=O)C(C)=C1O
inactive: [1]

COc1cc2c(CCNC(C)=O)c[nH]c2cc1Cl
not listed: [5]
inactive: all other assays above

N#C/C(=C\c1ccc(-c2cc(Cl)ccc2Cl)o1)C(=O)Nc1cccc2ncccc12
inactive: [2] | [3]

COc1ccc2c(c1)CCC1C2CC[C@@]2(C)C1CC[C@@H]2NCCCCCCN1C(=O)CCC1=O (stereo partly drawn)
inactive: [4] | [2]
active: [3] 3.69 µM | [5] 4.65 µM

N=C(N)SCCc1ccc(CCSC(=N)N)cc1
inactive: all assays above

NC[C@H]1O[C@@H](n2cnc3c(N)ncnc32)[C@H](O)[C@@H]1O
not listed: [1]
inactive: all other assays above

Cc1ccc(C(=O)O[C@H](C(=O)O)[C@@H](OC(=O)c2ccc(C)cc2)C(=O)O)cc1 (tested in a mixture with another compound)
inactive: all assays above

N.N.N.N.N.N.N.N.N.N.N.N.N.N.O.O.[Ru+4].[Ru+5].[Ru+5]
not listed: [1]
inactive: all other assays above
